From PubChem BioAssay AID628 (Vanderbilt High Throughput Screening Facility, 2007) come the findings set out here.

About 2,200 (3.4%) of roughly 64,000 compounds were called active. The list comes from a sample in which actives are over-represented; it also holds similar structures and randomly drawn compounds. Values without a mark were called inactive.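 The calls were made as follows: active = calcium fluorescence response, raw or row-and-column corrected B-score, differing from the plate sample mean either way at a set confidence level, mostly lower; inactive = the rest.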

Sequence of Muscarinic acetylcholine receptor M1 (Rattus norvegicus) (P08482 whole entry, looked up): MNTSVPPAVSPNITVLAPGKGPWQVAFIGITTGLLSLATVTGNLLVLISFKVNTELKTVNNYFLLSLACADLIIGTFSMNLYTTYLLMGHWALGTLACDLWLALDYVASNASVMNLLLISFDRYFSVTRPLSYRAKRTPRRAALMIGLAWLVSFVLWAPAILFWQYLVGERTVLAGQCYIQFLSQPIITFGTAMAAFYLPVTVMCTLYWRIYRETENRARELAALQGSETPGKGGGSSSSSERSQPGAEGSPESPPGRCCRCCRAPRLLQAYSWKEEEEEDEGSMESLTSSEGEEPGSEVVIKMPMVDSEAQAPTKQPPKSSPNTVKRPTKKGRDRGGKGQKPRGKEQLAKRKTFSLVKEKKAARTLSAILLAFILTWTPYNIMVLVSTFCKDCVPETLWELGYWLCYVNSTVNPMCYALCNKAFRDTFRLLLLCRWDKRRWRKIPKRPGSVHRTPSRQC

The test has as its target Muscarinic acetylcholine receptor M1 (Rattus norvegicus) (UniProt P08482). The test is described as follows: blocks the rat M1 muscarinic receptor response to acetylcholine (AID 628). The settings on record: CHO-M1 cells, Fluo-4 calcium, ACh EC80 antagonist mode; at 10 µM; stronger effect = lower value.
For the compound `COc1ccc(-c2noc(COc3ccc(Cl)c(C)c3)n2)cc1`, the B-score is -0.385. The same measure for `Cc1nc2ccccc2c2oc(C(=O)NCCCN3CCC(C)CC3)cc12`: -6.51 (active). Consider `C=CCOc1ccc(/C=N/n2cncn2)cc1OC`, for which the B-score was 0.195. For the compound `CCC1(C)Cc2c(sc3nc4n(c(=O)c23)CCCS4)CO1` (centres undefined), the B-score is -1.1 (active). On to `CCC(=O)c1ccc(OCC(O)CN2CC(C)OC(C)C2)cc1` (centres undefined), for which the B-score is 0.0196.

Turning to `O=C(CCCN1C(=O)C2C3C=CC(C3)C2C1=O)N1CCN(c2ccccc2)CC1` (centres undefined), the B-score is -0.518. The same measure for `CCCCOC(=O)Nc1nccs1`: 0.0324; for `CCN1C(=O)/C(=C2\SC(N3CCCCC3)=NC2=O)c2ccccc21`: -3.91 (active). Under `O=S(=O)(c1cccc(-c2nnc(SC(F)F)n2-c2ccccc2)c1)N1CCCCC1` stands 0.56. The same measure for `CCOC(=O)C1CCN(Cc2coc3ccc(Cl)cc3c2=O)CC1`: -5.08 (active); for `COC(=O)Nc1c(C)n(C)n(-c2ccccc2)c1=O`: -0.678; for `COc1ccc(C2C(C(=O)Nc3ccccc3OC)=C(C)Nc3nnnn32)c(OC)c1` (centres undefined): -0.00786. For the compound `CCOC(=O)N1CCN(S(=O)(=O)c2cc(Br)cc3c2N(C(=O)C2CC2)CC3)CC1`, the B-score was -2.88 (active). As for `O=c1c2ccccc2oc2nc3n(c(=O)c12)CCCS3`, the B-score is 0.0394.

Consider `O=C(CCN1C(=O)COc2ccccc21)NCCCN1CCN(c2ccc(F)cc2)CC1`, for which the B-score was -2.15 (active).

In the case of `CCOC(=O)C1CCCN(Cc2nc(N)nc(Nc3ccc(C)cc3)n2)C1` (centres undefined), the B-score was -0.238. Take `CCOC(=O)Cn1c(N)c(C(=O)OC)sc1=S`: the B-score was 0.106. Under `N#CC1=C(N)Oc2n[nH]c(CSc3ccccc3)c2C12C(=O)Nc1ccccc12` (centres undefined) stands 2.72 (active). For `CCOC(=O)Cc1csc(NC(=O)CSc2nc(C)cc(=O)[nH]2)n1`, the B-score was -0.287. For the compound `O=C(CC(Cc1ccccc1)C(=O)O)NCCc1ccc2c(c1)OCO2` (centres undefined), the B-score is -0.392. On to `Cc1cc(=O)n2nc(N3CCCC(C(=O)N4CCN(C)CC4)C3)sc2n1` (centres undefined), for which the B-score was -0.192. On to `CN(C)CCOC(=O)C(c1ccccc1)C1(O)CCCC1` (centres undefined), for which the B-score is -11.9 (active). Under `CCCCN(CC)C(=O)CN(C)S(=O)(=O)c1cccc2nsnc12` stands -0.0458; under `COC(=O)CNC(=O)c1ccc2c(c1)S(=O)(=O)c1ccccc1C2=O`, -0.0488; under `Cc1cccc(C)c1NC(=O)CCCSc1nnc(-c2ccco2)n1-c1ccccc1`, 0.509. Under `CC1=Nn2c(nnc2-c2ccccc2)SC1` stands -3.94 (active); under `CCc1ccc2oc(=O)cc(CN3CCCCC3C)c2c1` (centres undefined), -0.803. The same measure for `Cc1c(C(=O)NCC2CCCO2)sc2nc(-c3ccccc3)cn12` (centres undefined): 0.0376; for `CSCCC(Nc1nc2ccccc2s1)C(=O)O` (centres undefined): 0.99. As for `Cc1c(C)c2cc3c4c(oc3c(C)c2oc1=O)CCCC4`, the B-score is -2.52 (active). Under `C=C(Br)Cn1c(CCCC)nc2ccccc21` stands 0.344; under `O=C(CCCN1C(=O)CSc2ncccc21)N1CCN(c2cccc(C(F)(F)F)c2)CC1`, -3.46 (active); under `O=C(CC(NCCN1CCOCC1)C(=O)O)Nc1cccc(Cl)c1` (centres undefined), -0.31. Consider `CCS(=O)(=O)N1CCC(C(=O)N2CCN(c3ccccc3)CC2)CC1`, for which the B-score was -0.14.

For the compound `COc1ccccc1N1CCN(C(=O)CSc2nnc(-c3ccoc3C)o2)CC1`, the B-score is -1.48.

For the compound `CC1CN(c2cc(=O)n(-c3cccc(Br)c3)c(=O)[nH]2)CC(C)O1` (centres undefined), the B-score is -0.299. In the case of `COc1ccc(-c2nn3c(-c4ccccc4)nnc3s2)cc1OC`, the B-score is -1.59. As for `O=C(O)[C@@H]1CCCN1c1ncnc2sc3c(c12)CCC3`, the B-score is 0.0259.

Take `Fc1ccc2[nH]c3c(N4CCSCC4)ncnc3c2c1`: the B-score is -2.69 (active). Under `COc1ccc(Cl)cc1NC(=O)c1oc(C)nc1C` stands -0.215.

As to `CC1(C)Cc2c(sc3nc4n(c(=N)c23)CCCCC4)CO1`, the B-score was -2.66 (active). The same measure for `CCOc1ccc(C(=O)Nc2cc(OC)ccc2OC)cc1`: 0.223. The same measure for `Cc1cccc2cc(CN(Cc3ccc4c(c3)OCO4)Cc3nnnn3C3CCCC3)c(=O)[nH]c12`: -0.601.

For the compound `COc1ccc(OC)c(C(=O)c2coc3ccc(OC)cc23)c1`, the B-score was -1.32. Under `COc1cccc(NC(=O)Cn2cnc3sc(C)c(S(=O)(=O)N4CCN(C)CC4)c3c2=O)c1` stands 0.144.

Take `O=C(CCS(=O)(=O)c1ccccc1)Nc1nc2c(s1)CCCC2`: the B-score was 1.02. Consider `CC1Oc2ccccc2N(Cc2cccnc2)C1=O` (centres undefined), for which the B-score was 1.07. Under `COc1ccc(N2C(=O)c3cccc4cccc(c34)C2=O)nn1` stands 0.203; under `O=C(c1ccco1)N1CCN(c2cccc(Cl)c2)CC1`, -0.702.

As for `COCCn1c(SCC(=O)Nc2cc(Cl)ccc2OC)nc2c(c1=O)SC(C)C2` (centres undefined), the B-score is -2.72 (active). In the case of `COC(=O)C(NC(C)=O)(Nc1nc2c(s1)CCCC2)C(F)(F)F` (centres undefined), the B-score was 0.181. `Cc1cc(N2C(=O)C(=O)/C(=C(/O)c3ccc(Cl)cc3)C2c2cccc(Br)c2)no1` (centres undefined): the B-score is 0.0445. The same measure for `CCOC(=O)c1c(C)n(C)c2ccc(OC)c(NC(=O)CN3CCC4(CC3)OCCO4)c12`: -0.00466. The same measure for `COc1ccc(CCNc2ncnc3nc[nH]c23)cc1OC`: -0.37; for `CN(CC(=O)NC1CCCCC1)S(=O)(=O)c1cccc2cccnc12`: -0.865; for `COc1ccc(CCn2c(=N)c(C(=O)NCc3ccco3)cc3c(=O)n4cccc(C)c4nc32)cc1`: -2.38 (active). Under `CC1CCc2c(sc3c2C2=NS(=O)(=O)CCN2C=N3)C1` (centres undefined) stands -0.133; under `CCOc1ccc(N(CC(=O)OC)S(=O)(=O)c2c(C)noc2C)cc1`, 0.515; under `COc1ccccc1OCCOc1ccc(/C=N/n2cnnc2)cc1`, -2.39 (active). For `COc1cc(OC)c(NC(=O)c2ccc(Br)o2)cc1Cl`, the B-score is 0.263. For the compound `CCN1C(=O)/C(=C\N2CCN(c3cccc(Cl)c3)CC2)SC1=S`, the B-score was 0.609. Under `CC(=O)OC(C)C[N+](C)(C)C` (centres undefined) stands -11.2 (active). Turning to `Cc1ccc(C)c2[nH]c(=O)c(CCNC(=O)CC(C)C)cc12`, the B-score is 0.426. Under `Cc1ccc(-c2ccc(=O)n(CC(=O)NCCCN3CCCCC3)n2)cc1` stands -0.074. `CCOC(=O)C1CCN(C(=O)C2CCN(S(=O)(=O)c3c(C)noc3C)CC2)CC1`: the B-score is 0.0324.

`COc1ccc(S(=O)(=O)Nc2c(C)n(C)n(-c3ccccc3)c2=O)cc1`: the B-score is 2.26 (active). Under `c1ccc(-n2ncc(-c3nn[nH]n3)n2)cc1` stands 2.54; under `COC(=O)c1cc(Cl)c(NC(=O)c2ccco2)cc1OC`, 0.0739; under `CCn1c(SCC(=O)Nc2ccccc2F)nc2c(c1=O)SC(C)C2` (centres undefined), -0.377. Under `Cc1cc(C)c2[nH]c(=O)c(C(c3nnnn3Cc3ccc4c(c3)OCO4)N3CCCC3)cc2c1` (centres undefined) stands 0.419. Take `CCOC(=O)c1[nH]c2ccc(OC)cc2c1NC(=O)N1CCOCC1`: the B-score was 0.577. `CC(C)N1C(=O)C2C(C(=O)NC3CCCCC3)C3C=CC2(O3)C1C(=O)NC1CCCC1` (centres undefined): the B-score was -0.055.

For `CCOC(=O)c1c(C2CC2)csc1NC(=O)CSCc1c(C)noc1C`, the B-score was -0.892.

Turning to `CC(C)CNS(=O)(=O)c1ccc(OCC(=O)Nc2ccc3c(c2)OCO3)c(Cl)c1`, the B-score was 0.138.

With `CCn1cc(NC(=O)Nc2ccc(OC)c(OC)c2)c(C(N)=O)n1`, the B-score was -0.416.

As for `CC(Nc1nc(N2CCCC2)nc2ccccc12)c1ccccc1` (centres undefined), the B-score was -1.8. The same measure for `COCCNC(=O)C(C#N)c1nc2ccccc2nc1N1CCN(Cc2ccc3c(c2)OCO3)CC1` (centres undefined): 0.357; for `OC(COc1ccccc1)Cn1cc(Br)cn1` (centres undefined): -0.268; for `Cc1cc(C(=O)COC(=O)c2cccs2)c(C)n1-c1c(C)n(C)n(-c2ccccc2)c1=O`: -1.28. On to `Cc1cc(Cl)c(S(=O)(=O)NCc2cccnc2)cc1OCC(N)=O`, for which the B-score is 0.63.

`Cc1ccc(C(c2sc3nc(C)nn3c2O)N2CCN(c3ccccc3)CC2)cc1` (centres undefined): the B-score is 0.39. Turning to `COc1ccc(-n2ncc3c(N4CCCc5ccccc54)ncnc32)cc1`, the B-score is 0.508.

Turning to `CN(CC(=O)NC1CCCCC1)S(=O)(=O)c1ccc(Br)s1`, the B-score was -1.64. The same measure for `O=C(O)c1ccc(NS(=O)(=O)c2cccc3nsnc23)cc1`: 1.18. Under `COc1ccc(S(=O)(=O)NC(CC(=O)NCc2ccccc2OC)c2ccco2)cc1` (centres undefined) stands -0.297; under `Cc1cccn2c(=O)c3cc(C#N)c(=O)n(CCCN4CCOCC4)c3nc12`, -0.356; under `COc1cccc(-c2nnc(N(C)C(=O)c3ccno3)s2)c1`, 0.344.

Consider `COCCn1c(CN(Cc2ccccc2)Cc2ccccc2)nc2c1c(=O)n(C)c(=O)n2C`, for which the B-score was 0.00241. For `CN(C)S(=O)(=O)c1ccc(Oc2ccc(S(=O)(=O)N(C)C)cc2)cc1`, the B-score is -0.154. Regarding `COC(=O)c1ccc(NC(=O)CN(c2ccc(C)cc2)S(=O)(=O)c2c(C)n[nH]c2C)cc1`, the B-score was -1.39 (active). In the case of `O=C(NCCCN1CCCCCC1)C1CC(=O)N(C2CCCC2)C1` (centres undefined), the B-score is -2.1 (active). With `COC(=O)Nc1ccc(S(=O)(=O)N(C)CC(F)(F)C(F)F)cc1`, the B-score was 0.467. The same measure for `CC[C@]1(O)CC2CN(CCc3c([nH]c4ccccc34)[C@@](C(=O)OC)(c3cc4c(cc3OC)N(C=O)[C@H]3[C@@](O)(C(=O)OC)[C@H](OC(C)=O)[C@]5(CC)C=CCN6CC[C@]43[C@@H]65)C2)C1` (some centres undefined): -6.81 (active); for `Cc1cccc2cc(CN(Cc3cccs3)C(c3nnnn3C3CCCC3)C(C)C)c(=O)[nH]c12` (centres undefined): 0.279.
